A number with no mark means an inactive call. How the calls were made is not given here.
Molecular target: CD276, Q5ZPR3
Sequence (Q5ZPR3 whole entry): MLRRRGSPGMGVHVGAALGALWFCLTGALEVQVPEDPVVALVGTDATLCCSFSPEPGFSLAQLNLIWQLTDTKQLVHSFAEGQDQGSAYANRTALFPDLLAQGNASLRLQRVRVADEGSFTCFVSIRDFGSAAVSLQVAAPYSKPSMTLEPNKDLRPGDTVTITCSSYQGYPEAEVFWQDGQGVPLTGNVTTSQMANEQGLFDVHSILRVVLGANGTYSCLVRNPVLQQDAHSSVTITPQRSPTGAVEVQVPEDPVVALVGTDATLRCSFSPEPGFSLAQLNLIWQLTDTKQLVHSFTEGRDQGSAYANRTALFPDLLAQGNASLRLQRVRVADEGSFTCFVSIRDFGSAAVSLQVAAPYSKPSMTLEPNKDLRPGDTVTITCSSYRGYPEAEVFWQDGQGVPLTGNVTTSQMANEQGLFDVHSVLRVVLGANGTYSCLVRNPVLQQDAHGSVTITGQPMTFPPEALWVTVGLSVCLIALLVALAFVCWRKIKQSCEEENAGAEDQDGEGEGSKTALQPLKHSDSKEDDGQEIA

B1: d2r6_design_ppi_176_dldesign_0_cycle1_af2pred (protein)
chain: ALREEVEKKMGEVLDLLKELQEKKKKGELTPEQIELMQQSMRELAKAAGYLASGDKVEEAKKEAEKALELAKKALEE
In the case of B1, the “binding in a display sort” value is reported as “not found”.

B2: d2r6_design_ppi_165_dldesign_0_cycle0_af2pred (protein)
chain: MEVVEKVAELARKAAEAVERNLGEGFALAIQAADLAAEHEEVAEEAAEAAEEVLRKRAEEHPEHRERLLRLAEDFRSAVAHLLAQKA
B2 was tested, and the “binding in a display sort” value was “not found”.

B3: d1r12_design_ppi_822_dldesign_0_cycle1_af2pred (protein)
chain: AAAARAAEAAALAAAVTAAAAAVAAAVAAGTPDEGRAAARAFGRAALGAAARLPEVAPAVDAAADVVSDAYVAAVAAR
In the case of B3, the “binding in a display sort” value is reported as “not found”.

B4: d1r12_design_ppi_474_dldesign_0_cycle0_af2pred (protein)
chain: KEELKKEIKKLAKKAKEHAEEAKRTAGDLGAMARHTTEAAAAAEKAQALAAKSGDEEAKKLAKEAKEAAAEATEHLVEAARAAA
B4 was tested, and the “binding in a display sort” value was “not found”.

B5: d2r2_design_ppi_470_dldesign_0_cycle1_af2pred (protein)
chain: AAARARAYVALWQAANRAFAAAFATGSDAALAAARAAAAAAGAVLPGGRDAFLATVDSQAAALRAARAAAAAAAAA
With B5 the “binding in a display sort” value was “not found”.

B6: d2r7_design_ppi_474_dldesign_0_cycle1_af2pred (protein)
chain: MASLEAGYQQFLDSIAALPLDRADAQLAAQAARHRELAARYAAAAEAAADPAVAARLRARARDHEAAAAAVEAIRAEVTARAAARA
B6 was tested, and the “binding in a display sort” value was “not found”.

B7: d1r12_design_ppi_352_dldesign_0_cycle0_af2pred (protein)
chain: SRARANYAQLVAESAEGGAKAAEAKAKAAKAAGDEATAKKYEEAAELYREGAALAKAGDIAGAVAKINEAAALLAA
With B7 the “binding in a display sort” value was “not found”.

B8: d1r12_design_ppi_87_dldesign_0_cycle1_af2pred (protein)
chain: GAALEEAERLMEEAEAALAQAEATGDQRLLGAAMAAAERAVELATREASPEEAAEVERRAAELFARAAEVSQRIAAALLARAAAQA
For B8, the “binding in a display sort” value was “not found”.

B9: d2r6_design_ppi_69_dldesign_0_cycle1_af2pred (protein)
chain: GLEAAQAEASRLWRQLTPEGRAAAARAVNARVAGDTAAAAAILAAAKAADPAQGALAEAAAEALLRAIDLANAQAAAEAAARAAAA
With B9 the “binding in a display sort” value was “not found”.

B10: d2r6_design_ppi_32_dldesign_0_cycle1_af2pred (protein)
chain: MKEELKKALKNAEDAAATAKQVAASDPEAKAKVEELEKEARKLAKEGLEGTEEKAEEALKRVGELTREILRIASQQFAKQQA
With B10 the “binding in a display sort” value was “not found”.

B11: d1r12_design_ppi_102_dldesign_0_cycle0_af2pred (protein)
chain: AAAEAAARLAEAEALLAKAKEHAKKAKEAAKAGDLAAANQHATAASAAALAIKELGAPADIQAAADAAVAEAMDAVVAAAKAR
For B11, the “binding in a display sort” value was “not found”.

B12: d2r7_design_ppi_31_dldesign_0_cycle1_af2pred (protein)
chain: AEAEALEAGAQVLSIVTATRAQTVAAFAQDPALGRQMYRQLQAAVRLAETTAKAYPAVAAELLAAAAAARAEAQAAL
With B12 the “binding in a display sort” value was “not found”.

B13: d2r6_design_ppi_69_dldesign_0_cycle0_af2pred (protein)
chain: ALEELRRRASELWRALSPEARQAAARAVNARVAGDEAAAEAILAEQEARDPEQGALARAAADAALAAIDLANAQAAAAARAAAAAA
B13 was tested, and the “binding in a display sort” value was “not found”.

B14: d1r12_design_ppi_387_dldesign_0_cycle1_af2pred (protein)
chain: MEAARAAFERRKAALEADRAEAEALLADPATAAEGRALLAALAVRAKAYGKLFAAHDPELGAELTALGEEAAALA
For B14, the “binding in a display sort” value was “not found”.

B15: d1r11_design_ppi_982_dldesign_0_cycle1_af2pred (protein)
chain: AAAARAQAAQVVADSARAAAKEAEAKAKEAEAKDPAYGKELKANAEKLKAAAEAAEADPAALPEAVKTLIEQTSNMRALEAKLAA
B15 was tested, and the “binding in a display sort” value was “not found”.

B16: d2r6_design_ppi_95_dldesign_0_cycle1_af2pred (protein)
chain: AEAQAQAKAIVQQGYQDARALIDKYGLPVAAKVKVFNLVSAGAIIAEQGGTVEEVAAAVEAALAAAKAAAA
In the case of B16, the “binding in a display sort” value is reported as “not found”.

B17: d1r11_design_ppi_865_dldesign_0_cycle0_af2pred (protein)
chain: DAELKAQAAKIAKEAIEKAKKAKDKNEVWRYASQGLAQLTRIAAAGSPEVKAFAAEQAKKLTEEAEKIVAAL
With B17 the “binding in a display sort” value was “not found”.

B18: d1r12_design_ppi_352_dldesign_0_cycle1_af2pred (protein)
chain: SAARARYAALVAESAEVGAATYDAAAKAAEAAGDAATAAKYKEAAALYKAGADAAKAGDIAAAVAKINAAAALVAA
B18 was tested, and the “binding in a display sort” value was “not found”.

B19: d2r2_design_ppi_429_dldesign_0_cycle1_af2pred (protein)
chain: AAAEALRRALGAVLVAAHEAANRAAAERGLAAAEEVLAAGRAAGHALAARHPGAALARRAVDSQVAASAHVARHIAARAAALR
In the case of B19, the “binding in a display sort” value is reported as “not found”.

B20: d1r12_design_ppi_153_dldesign_0_cycle1_af2pred (protein)
chain: AAAHEAFVAEVTAVADAAADAASAAWLAGQTAGPEWRAVADRLVALAREALRAAADPARAPEARRAAAEAAALAAEAAALVAAA
In the case of B20, the “binding in a display sort” value is reported as “not found”.

B21: d1r12_design_ppi_293_dldesign_0_cycle1_af2pred (protein)
chain: AAAAEAARKAALAAAADAHAAGAQAALRAARQAAERGDPEAARTFMDLALTSAQQARDLYDEAGFPEKGKAVYEATRAAVAEVEALL
With B21 the “binding in a display sort” value was “not found”.

B22: d1r11_design_ppi_369_dldesign_0_cycle0_af2pred (protein)
chain: MQERLDAYNAEAGAALEAAAASTDGARRLALMRKAAGLGLAAAGYAAGPEAGEAAEKQAEARFAAADAALA
B22 was tested, and the “binding in a display sort” value was “not found”.

B23: d1r11_design_ppi_712_dldesign_0_cycle0_af2pred (protein)
chain: MTPEEKAARLAAAADAYIKMAKAALAAGKLEEAKEFAEAALKAAKEAEKLDPELGAKKAAEAKAVKAEIDAA
For B23, the “binding in a display sort” value was “not found”.

B24: d2r3_design_ppi_395_dldesign_0_cycle1_af2pred (protein)
chain: SREALRQAGQLAVQAQTLANRGLALLLADPAAAPEAQALLDQAAALGEQAPVAAPVAETGRAQFAALAARL
For B24, the “binding in a display sort” value was “not found”.

B25: d1r12_design_ppi_675_dldesign_0_cycle0_af2pred (protein)
chain: DEARRAGALAFAEQLRASFAATRAAAAALPRASAAAALAGIAASAKQLGAVVPEAAELAAEAAAAAAAVAA
B25 was tested, and the “binding in a display sort” value was “not found”.

B26: d1r12_design_ppi_408_dldesign_0_cycle1_af2pred (protein)
chain: MEALAQAGHAANQAAAADPAQAPRAAALLREMIAHARAASAAWLEAQALEAAGGDPAAVAAARAAAAEHQAKAEALAAELKALAEAAA
B26 was tested, and the “binding in a display sort” value was “not found”.

B27: d1r11_design_ppi_627_dldesign_0_cycle1_af2pred (protein)
chain: AEEVAARAAELTRTVHHGSPEEATAAARELTALVAAASPEAAAAGRRAIAETNKALLAETAAARAAAAAAAAAAAAAAAAAAA
In the case of B27, the “binding in a display sort” value is reported as “not found”.

B28: d1r11_design_ppi_460_dldesign_0_cycle1_af2pred (protein)
chain: AAEEALKRAEELAKEVIELAEKVPEAAALGKKVREALEAARHGAESLMRAAARSTPEAAAVMNESAIAMNEAAIKLAEELRKEIEKIA
With B28 the “binding in a display sort” value was “not found”.

B29: d1r12_design_ppi_408_dldesign_0_cycle0_af2pred (protein)
chain: SLELAEAAHAAGRAAAADPARAAEAGALLKDMIAYALAASAAYREAEALRAAGGDQAAIDAAEAEAKAYEAKSKEKAAELKALAAAAA
In the case of B29, the “binding in a display sort” value is reported as “not found”.

B30: d2r6_design_ppi_231_dldesign_0_cycle1_af2pred (protein)
chain: AAAAEAAAAADERIATGAAAVAAMARVGARRGVEAARRLGERMLEAVTRAMAAEDPAAGARAREVGTAVFEAEIAAAAAAAAA
In the case of B30, the “binding in a display sort” value is reported as “not found”.

B31: d2r6_design_ppi_356_dldesign_0_cycle0_af2pred (protein)
chain: SEEELEKTRASLEQLKGLAEWQAAQHPEQAPLYAEAARLAEEGMKATVEEARQLGAQASALLGRAVGAAAA
With B31 the “binding in a display sort” value was “not found”.

B32: d2r7_design_ppi_218_dldesign_0_cycle0_af2pred (protein)
chain: SAAEAEAKRYINHAETTLATAKQLAERSTPEQAARYYRAAGEIAWKDYEKAGEALSPEEGEKMRKKGKEVKEELEKKAKELEEK
In the case of B32, the “binding in a display sort” value is reported as “not found”.

B33: d2r6_design_ppi_493_dldesign_0_cycle1_af2pred (protein)
chain: SATEAQVAAVKAKIDAATQAALNAHAARLTAAGIQAVIQTAYDASKAAGAEVKAGGDPEKAAAAAIKAVNDTAEAAAA
B33 was tested, and the “binding in a display sort” value was “not found”.

B34: d1r11_design_ppi_712_dldesign_0_cycle1_af2pred (protein)
chain: MTPAQQAAQLANQANSYITMAKAALAAGDLETAKEFAELAIEYATQAQKLDPALGTAVKAEAEAVLAQVNAA
B34 was tested, and the “binding in a display sort” value was “not found”.

B35: d2r7_design_ppi_460_dldesign_0_cycle1_af2pred (protein)
chain: AAALAAARAAAAAAAAEAVARAAAEGPGLGLLMANEAARLLREAAAGDAAEVRAAAARLLAFAEQAIAAARANRAQAAAAR
B35 was tested, and the “binding in a display sort” value was “not found”.

B36: d2r6_design_ppi_333_dldesign_0_cycle0_af2pred (protein)
chain: MEEEGKKKAEEALKKAEESLKLAKSGKKLKEAEKKFAEALSLMEEAKPYLNKNPEVNKKLSKKLGEAAKALIAAKA
In the case of B36, the “binding in a display sort” value is reported as “not found”.

B37: d2r2_design_ppi_370_dldesign_0_cycle1_af2pred (protein)
chain: RVISPAEIVELHTAANAALREALEGDPEAGLARLRAVADRAAALSPALGAALRAEAEGARAALAAAAAAAAA
For B37, the “binding in a display sort” value was “not found”.

B38: d2r4_design_ppi_198_dldesign_0_cycle1_af2pred (protein)
chain: AASAAMRAFTAAYGAANAAVARLYAADPAAGAAAARALQAALDEALALGAATGVAGIEEGAAALAAAAAALAAEAAALAAA
For B38, the “binding in a display sort” value was “not found”.
